Assay outcomes: PubChem, National Center for Advancing Translational Sciences (NCATS)
USP1-UAF1 inh: USP1/UAF1 (human) deubiquitinase inhibition; O94782; recombinant USP1/UAF1, Ub-Rhodamine cleavage fluorescence; Potency, µM (highest dose often 57.1 µM), without a hit: at the highest dose activity change, negative = inhibition, usual class: inhibitors; actives 0.23% (n = 390,000); active = well fitted curve in the direction sought with a large enough effect; inconclusive = small, poorly fitted or top-dose-only effect, or another doubt; inactive = no such curve, though single readings can be large; an effect the other way counts as inactive or inconclusive; note: potency is the fitted concentration of half-maximal effect; % is set by controls: 0 for no effect and ±100 for the full control effect; nearly all actives have a fitted effect of over 60% in size
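USP1/UAF1 complex (1 nM) preincubated 15 min at room temperature with compound, then Ub-Rho substrate (150 nM final) added. Kinetic fluorescence at 480/540 nm over 6 reads at 60 s intervals; 50 mM HEPES pH 7.8, 0.5 mM EDTA, 0.1 mg/ml BSA, 1 mM TCEP, 0.01% Tween-20.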
USP2a block: blocks human ubiquitin-specific protease USP2a; O75604; USP2 core, Ub-CHOP2 coupled fluorogenic reporter, 485/531; Potency, µM (series often up to 38.3 µM), for the others: top-dose activity change, negative = inhibition, hits mostly inhibitors; actives 0.01% (n = 330,000); AID 463254; active = well fitted curve in the direction sought with a large enough effect; inconclusive = small, poorly fitted or top-dose-only effect, or another doubt; inactive = no such curve, though single readings can be large; an effect the other way counts as inactive or inconclusive;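 note: potency is the fitted concentration of half-maximal effect; plate controls were DMSO wells for no effect and full inhibition by NEM control for full effect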
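Cell-free coupled assay: 10nM USP2 core preincubated 30min RT with compound in Tris-HCl pH 8.0/CaCl2/CHAPS buffer, then 25nM Ub-CHOP2 and 25nM reporter substrate; fluorescence (Ex 485/Em 531) read after 60min RT, normalized to NEM inhibition, concentration-response curves fitted.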
GALK inh: galactokinase (human) inhibition; P51570; Purified GALK, Kinase-Glo residual ATP luminescence; Potency, µM (series often up to 57.5 µM), inactives show at the highest dose activity change, negative = inhibition, most hits filed as inhibitors; actives 0.007% (n = 270,000); AID 1868; active = well fitted curve in the direction sought with a large enough effect; inconclusive = small, poorly fitted or top-dose-only effect, or another doubt; inactive = no such curve, though single readings can be large; an effect the other way counts as inactive or inconclusive; note: potency is the fitted concentration of half-maximal effect; % is set by controls: 0 for no effect and ±100 for the full control effect
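The enzyme phosphorylates galactose (100 uM) using ATP (35 uM); inhibition is detected as higher residual ATP, quantified by bioluminescence after 1 h reaction at room temperature, pH 8.0.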
FBPA coupling cs: coupling enzyme interference in Giardia aldolase counter-screen | activity change, negative = inhibition, % at 58.2 µM, hits read low | coupling enzyme system counterscreen, AmpLite Red fluorescence | AID 2472 | actives 0.67% (n = 290,000); in the data active = activity change below about -30%; note: % is set by controls: 0 for no effect and ±100 for the full control effect
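Activity here indicates interference with the coupling reaction, not aldolase inhibition. Compounds at 57.5 uM final met coupling enzymes for 10 min at RT; substrate and AmpLite Red detection followed, with a 525/598 nm fluorescence read after 20 min.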
Eya2 inh: inhibitors of human Eya2 phosphatase activity | O00167 | Potency, µM (doses to about 76.9 µM), inactives show at the highest dose activity, negative = inhibition, most hits filed as inhibitors | AID 488837 | recombinant Eya2, OMFP fluorescence dephosphorylation (OMFP is methylfluorescein phosphate) | actives 0.006% (n = 330,000); active = well fitted curve in the direction sought with a large enough effect; inconclusive = small, poorly fitted or top-dose-only effect, or another doubt; inactive = no such curve, though single readings can be large; an effect the other way counts as inactive or inconclusive; note: potency is the fitted concentration of half-maximal effect; % is set by controls: 0 for no effect and ±100 for the full control effect
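Eya2 protein (added as 0.2 uM solution) was preincubated with compound for 10 min at ambient temperature in 50 mM HEPES pH 7.5, 50 mM NaCl, 5 uM MgCl2, 0.05% BSA, 1 mM DTT. OMFP (added at 50 uM) then reacted 10 min; fluorescence read at 485/525 nm.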
PI4K2A block: blocks human PI4K2A kinase activity | Q9BTU6 | purified PI4K2A, ADP-Glo luminescence, 1 h; hits give low values | actives 0.13% (n = 420,000) | activity change, negative = inhibition, % at 76.9 µM; in the data active = activity change below about -50%; inconclusive = mostly about -30% to -49%;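 note: -100% = wells without enzyme as full effect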
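PI4K2A activity was measured by ADP-Glo luminescence: enzyme (4 ug/mL stock) and phosphatidylinositol (1.2 mM stock) in Tris pH 7.5/MgCl2/EGTA/Triton X-100 buffer were reacted with ATP (300 microM stock) for one hour at ambient temperature.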
CASP1 redox cat: inhibits human caspase-1 in catalase buffer, redox counter-screen; shares compounds with FBPA coupling cs; caspase-1 Ac-WEHD-AFC fluorescence rate, catalase buffer; Potency, µM (doses to about 57.5 µM), without a hit: at the highest dose activity change, negative = inhibition, most hits filed as inhibitors; 30 tested, under 10 active; AID 888
Casp1 confirm: confirmation of allosteric or competitive inhibitors of human caspase-1; purified caspase-1, fluorogenic substrate cleavage; actives 20% (n = 60); AID 896; Potency, µM (titrated, usually from 57.5 µM), for the others: top-dose activity change, negative = inhibition, actives largely listed as inhibitors; shares compounds with FBPA coupling cs
CASP7 inh CRC: confirmation of allosteric or competitive inhibitors of human caspase-7 | shares compounds with FBPA coupling cs | recombinant caspase-7, fluorogenic substrate cleavage | 60 tested, under 10 active | Potency, µM (top dose mostly 57.5 µM), for the others: at the highest dose activity change, negative = inhibition, actives largely listed as inhibitors; active = well fitted inhibition curve with a large enough effect in the main read-out, with a control signal flat, not every such curve was filed as active; inconclusive = small, poorly fitted or top-dose-only effect, or a change in a side signal; inactive = no such curve, though single readings can be large or run the other way
Casp7 cysteine: inhibits caspase-7 in cysteine buffer, redox counter-screen. AID 908. 60 tested, under 10 active. shares compounds with FBPA coupling cs. caspase-7 enzyme with cysteine, fluorogenic substrate, redox counterscreen. Potency, µM (top dose mostly 57.5 µM), without a hit: at the highest dose activity change, negative = inhibition, most hits filed as inhibitors
Casp7 catalase: inhibits caspase-7 in catalase buffer, redox counter-screen; shares compounds with FBPA coupling cs; Caspase-7 Ac-DEVD-AFC fluorescence rate, catalase buffer; Potency, µM (doses to about 57.5 µM), without a hit: at the highest dose activity, negative = inhibition, hits mostly inhibitors; 30 tested, under 10 active; AID 909
CASP1 redox cys: counter-screen for redox active caspase-1 inhibitors: cysteine buffer; Potency, µM (doses to about 57.5 µM), for the others: top-dose activity change, negative = inhibition, most hits filed as inhibitors; 60 tested, under 10 active; AID 929; recombinant caspase-1, fluorogenic substrate, cysteine buffer; shares compounds with FBPA coupling cs
* marks the source's active call; other numbers are inactive results; ? = inconclusive; . = no result given. Compounds with a hit are over-represented: about 0.71% of the library has one in this group of screens. Unless noted, calls come from the whole dose curve; as a rule, active = well fitted inhibition curve with a large enough effect in the main read-out, with a control signal flat; inconclusive = small, poorly fitted or top-dose-only effect, or a change in a side signal; inactive = no such curve, though single readings can be large or run the other way.

SMILES	USP1-UAF1 inh	USP2a block	GALK inh	FBPA coupling cs	Eya2 inh	PI4K2A block	CASP1 redox cat	Casp1 confirm	CASP7 inh CRC	Casp7 cysteine	Casp7 catalase	CASP1 redox cys
CCOc1cc(CNCc2ccccc2)ccc1OCc1ccc(Cl)cc1	-18%	-7%	4%	-1	-19%	1	.	.	.	.	.	.
CSCC[C@H](NC(=O)[C@H](Cc1c[nH]c2ccccc12)NC(=O)CNC(=O)[C@H](Cc1ccc(O)cc1)NC(=O)[C@H](C)NC(=O)[C@H](CCC(=O)O)NC(=O)[C@H](CCC(=O)O)NC(=O)[C@H](CCC(=O)O)NC(=O)[C@H](CCC(=O)O)NC(=O)[C@H](CCC(=O)O)NC(=O)[C@H](CC(C)C)NC(=O)[C@H](Cc1c[nH]c2ccccc12)NC(=O)[C@@H]1CCCN1C(=O)CNC(=O)[C@@H]1CCC(=O)N1)C(=O)N[C@@H](CC(=O)O)C(=O)N[C@@H](Cc1ccccc1)C(=O)NCC(=O)O	.	.	.	0	.	.	.	.	.	.	.	.
COc1ccc(OC)c(-c2c3cc(O)c(=O)cc-3oc3cc(O)c(O)cc23)c1	?	?	1%	-53*	?	-51*	.	.	.	.	.	.
Cc1cc(O)c(-c2n[nH]c3c2C(c2cccc(O)c2)N(Cc2cccnc2)C3=O)cc1Cl (centres undefined)	-10%	1%	-1%	3	6%	3	.	-7%	-25%	-30%	.	15%
O=C(COC(=O)c1cc(-c2ccco2)nc2ccccc12)NCc1ccc2c(c1)OCO2	-6%	-1%	-1%	2	-8%	-16	?	?	?	-12%	-21%	?
C=CCn1c(=O)[nH]c2nc3cc(N=CN(C)C)c(C)cc3nc2c1=O	?	?	4%	-12	-12%	-5	.	.	.	.	.	.
O=C1C(Cl)=C(N2CCCCC2)C(=O)C(Cl)=C1c1cnc(N2CCCCC2)s1	-21%	0%	-1%	-46*	6%	-12	.	.	.	.	.	.
Cc1nc2cc(C(=O)N3CCN(C(=O)C(C)(C)C)CC3)ccc2n1C1CCCC1	.	.	.	.	.	-6	.	.	.	.	.	.
CCCCN1C(=O)CN(C2CCCCCC2)C(=O)C1c1ccc(OCCC)c(OC)c1 (centres undefined)	8%	.	.	.	.	-10	.	.	.	.	.	.
COc1ccc(Cn2c(=O)[nH]c3cc(C(=O)N4CCN(Cc5ccccc5)CC4)ccc3c2=O)cc1	-11%	0%	0%	4	2%	3	-3%	-8%	?	?	?	4%
O=[N+]([O-])c1cc(Cl)ccc1Sc1cccc2cccnc12	-29%	2%	4%	-23	-3%	-1	.	.	.	.	.	.
CC[C@@H]([C@H](C)O)n1ncn(-c2ccc(N3CCN(c4ccc(OC[C@@H]5CO[C@@](Cn6cncn6)(c6ccc(F)cc6F)C5)cc4)CC3)cc2)c1=O	.	.	.	.	.	-4	.	.	.	.	.	.
O=C(Nc1ccc2c(c1)OCO2)C1CCCN(c2nc3ccccc3s2)C1 (centres undefined)	-16%	-9%	-3%	-7	1%	0	1%	-9%	-7%	-4%	-6%	7%
CCOC(=O)c1ccc(O)c(O)c1	.	.	.	.	.	-1	.	.	.	.	.	.
O=[N+]([O-])c1ccc(N/N=C/c2cccc(O)c2O)c(S(=O)(=O)N2CCOCC2)c1	1%	0%	10%	-10	-3%	-8	.	.	.	.	.	.
COc1ccccc1Nc1cc2cc(Br)ccc2c(=O)[nH]1	4.5µM*	.	.	.	.	?	.	.	.	.	.	.
COc1ccc(-c2nc3scc(CCNC(=O)c4cccc(Br)c4)n3n2)cc1	-13%	.	.	.	.	2	.	.	.	.	.	.
Cc1ccc(NC(=O)N2CCC(c3nc4c(nnn4Cc4cccc(Cl)c4)c(=O)[nH]3)CC2)cc1	-27%	2%	-1%	1	-17%	-1	.	-10%	?	?	.	3%
Cc1cc(O)c(C(C)C)cc1N=Cc1cc([N+](=O)[O-])ccc1O	-7%	2%	.	-28	-17%	-1	.	.	.	.	.	.
COc1ccc2c(c1)C(=O)N(c1ccccc1OC)C(=O)C2	?	-2%	-5%	-11	0%	-3	?	?	-12%	-7%	-12%	?
O=c1cnnc(SCCc2ccccc2)[nH]1	-20%	0%	0%	11	-22%	-1	4%	-6%	-2%	-6%	2%	5%
COc1ccc2c(c1)Cc1sc(NC(=O)c3cccs3)nc1-2	?	-1%	2%	-35*	?	-10	?	-48%	-12%	-13%	-12%	-54%
O=C1Cc2cc(Cl)ccc2N1	.	.	.	.	.	0	.	.	.	.	.	.
O=C(c1ccc(Cl)c(Cl)c1)N(Cc1ccco1)c1ccc(O)cc1	-18%	-2%	1%	6	11%	3	-10%	-3%	?	?	32µM*	8%
CC1=C(C(=O)Nc2cc(-c3cccc(F)c3)[nH]n2)C2(CCCCC2)OC1=O	-19%	-1%	-2%	-2	-25%	3	-2%	-8%	-35%	-38%	-11%	3%
COc1ccc(Br)cc1CNc1ccc(O)cc1	?	-1%	0%	-63*	-17%	-50*	1%	-2%	-1%	3%	-5%	8%
COc1ccc(C(=O)Nc2nc3c(s2)Cc2cc(OC)ccc2-3)cc1	-17%	-3%	-2%	.	-19%	?	.	.	.	.	.	.
Cc1cc(NC2=CC(=O)C(=O)c3ccccc32)no1	2.5µM*	.	.	.	.	-25	.	.	.	.	.	.
Cc1ccsc1C=Nc1ccc(O)cc1	2.2µM*	-1%	0%	-50*	2%	-59*	-1%	-11%	-3%	-1%	-6%	3%
